Assay outcomes: PubChem, National Center for Advancing Translational Sciences (NCATS)
Compounds with a hit are over-represented: about 3.3% of the library has one in this group of screens.
HCV inh: HCV inhibition; Huh7.5.1 HCVcc-Cre infection, luciferase reporter, 44 h; Potency, µM (titrated, usually from 41.8 µM), hits mostly inhibitors; actives 3.4% (n = 340,000); AID 651820; active = well fitted inhibition curve with a large enough effect; inconclusive = small, poorly fitted or top-dose-only effect, or another doubt; inactive = no such curve, though single readings can be large or run the other way
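Reporter virus HCVcc-Cre (~0.5 moi) infects cells exposed to compound; seeding density 1,000 cells/well with 4 h settling beforehand. Luminescence, 15 sec read, taken 44 h post-infection following a 15 min RT substrate incubation.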
VACV mCherry inh: inhibitors of vaccinia virus infection (mCherry reporter signal) | Vaccinia virus mCherry reporter infection, fluorescence | Potency, µM (titrated, usually from 36.5 µM), hits mostly inhibitors | actives 0.63% (n = 310,000); calls by dose curve; tested in A549 cells; note: nearly all actives have a fitted effect of over 35% in size
VACV Venus inh: inhibitors of vaccinia virus (Venus reporter); Vaccinia virus Venus reporter expression, fluorescence; Potency, µM (series often up to 36.5 µM), hits mostly inhibitors; actives 0.46% (n = 330,000); AID 720580; calls by dose curve; tested in A549 cells; note: nearly all actives have a fitted effect of over 30% in size
Hits are given with their value; [ ] = another dose, or the depositor's remark.

How did Cc1ccc(CNC(=O)c2cc3c(C)nc4ccccc4c3o2)cc1 do in these assays?
HCV inh: inconclusive; VACV mCherry inh: inactive; VACV Venus inh: inactive

What do the screens show for `COc1cc(NC(=O)c2ccccc2Cl)ccc1NC(=O)c1cccs1`?
HCV inh: inactive; VACV mCherry inh: inactive; VACV Venus inh: inactive

How did Cn1c(SCC(=O)NCc2ccco2)nnc1-c1ccc(NC(=O)c2ccccc2)cc1 do in these assays?
VACV mCherry inh: inactive; VACV Venus inh: inactive

Results for CCOC(=O)c1ccc(Nc2ncnc3ccc(C)cc23)cc1 ?
HCV inh: inactive; VACV Venus inh: inactive

How did Cc1ccc(-c2cc(-c3ccccc3O)nc(N/N=C/c3cccnc3)n2)cc1 do in these assays?
HCV inh: 0.562µM; VACV mCherry inh: inactive; VACV Venus inh: inactive

What do the screens show for `CCOC(=O)CSc1nc2c(c(=O)[nH]c(=O)n2C)n1Cc1ccccc1`?
HCV inh: 2.82µM

How did Cc1ccc(C)c(S(=O)(=O)N2CCN(C(=O)[C@@H]3CCCN3C(=O)c3cccs3)CC2)c1 do in these assays?
HCV inh: inconclusive; VACV mCherry inh: inactive; VACV Venus inh: inactive

What do the screens show for `COc1ccc(C2NC(=O)c3ccccc3N2)cc1OC` (stereo not drawn)?
HCV inh: inactive; VACV mCherry inh: inactive; VACV Venus inh: inactive

How did OC(COc1ccccc1)CN1CCN(CC(O)COc2ccccc2)CC1 (stereo not drawn) do in these assays?
HCV inh: inactive

Results for COCC1CCCN(Cc2ccc3c(c2)CN(C(=O)c2sc(C)nc2C)CCO3)C1 (stereo not drawn) ?
VACV mCherry inh: inactive; VACV Venus inh: inactive

How did Cc1ccc(S(=O)(=O)N(CCc2ccccc2)CC(=O)Nc2ccc(Br)cc2)cc1 do in these assays?
VACV mCherry inh: inactive; VACV Venus inh: inactive

Results for Cc1ccccc1OCCn1cc(C(=S)N2CCCC2)c2ccccc21 ?
HCV inh: 11µM; VACV mCherry inh: inconclusive; VACV Venus inh: inconclusive

How did O=C(Nc1ccccc1)Nc1ccc(F)cc1F do in these assays?
HCV inh: inactive

How did CN(C)C(=O)CCc1ccc2c3c([nH]c2c1)[C@]1(CCC2CCCC2)[C@@H](C(=O)N2CCOCC2)C[C@H](CC(=O)NCCN2CCOCC2)C(=O)N1CC3 do in these assays?
HCV inh: 0.32µM; VACV mCherry inh: inactive; VACV Venus inh: inactive

What do the screens show for `Cc1nc2ccccn2c1C(=O)N/N=C/c1ccccc1`?
HCV inh: inactive

Results for O=C(c1ccc(-c2ccccc2)c(F)c1)C1CCCN(CCO)C1 (stereo not drawn) ?
HCV inh: 11µM; VACV mCherry inh: inactive; VACV Venus inh: inactive

What do the screens show for `C=C1C=C(C(F)F)n2ncc(C(=O)Nc3ccc(Br)cc3C(F)(F)F)c2N1`?
VACV mCherry inh: inactive; VACV Venus inh: inactive

Results for Cn1nc(C(=O)Nc2cccc(C(F)(F)F)c2)c2ccccc2c1=O ?
HCV inh: inactive; VACV mCherry inh: inactive; VACV Venus inh: inactive

What do the screens show for `COc1cc2c(-c3ccc4cc[nH]c4c3)c(-c3ccc(C#N)cc3)oc(=O)c2cc1OC`?
HCV inh: 11µM; VACV mCherry inh: inconclusive; VACV Venus inh: inconclusive

What do the screens show for `Cc1ccc(-c2nnc(SCC(=O)N/N=C/c3c(C)nn(-c4ccccc4)c3C)n2-c2ccc(C)cc2)cc1`?
HCV inh: inactive; VACV mCherry inh: inactive; VACV Venus inh: inactive

Results for CCN(CC)CCCNC(=O)c1oc2c(c1C)-c1nn(Cc3ccc(Cl)cc3)cc1CC2 ?
VACV mCherry inh: inactive; VACV Venus inh: inactive

How did COc1cc(OC)c(NC(=O)c2cc3ccccc3cc2O)cc1Cl do in these assays?
HCV inh: 32µM; VACV mCherry inh: inactive; VACV Venus inh: inactive

How did COc1cccc(/C=N/NC(=O)N/N=C/c2cccc(OC)c2O)c1O do in these assays?
HCV inh: inactive; VACV mCherry inh: inactive; VACV Venus inh: inactive

What do the screens show for `Nc1nc(NCCc2ccccc2)c2[nH]cnc2n1`?
VACV mCherry inh: inactive; VACV Venus inh: inactive

How did CCOc1cc(CNCCO)cc(Br)c1OCc1ccc(Cl)cc1Cl do in these assays?
HCV inh: inconclusive; VACV Venus inh: 13µM

What do the screens show for `CN(C)S(=O)(=O)c1cccc(NC(=O)CCSc2ccc(Cl)cc2)c1`?
HCV inh: 10µM; VACV mCherry inh: inactive; VACV Venus inh: inactive

How did N#Cc1cc2c(cc1NC(=O)CCn1cnnn1)OCO2 do in these assays?
HCV inh: inactive

How did O=C(Nc1cccnc1)c1cccc(-c2cc3ccccc3oc2=O)c1 do in these assays?
HCV inh: inactive; VACV mCherry inh: inactive; VACV Venus inh: inactive

What do the screens show for `CCC(=NNC(=O)c1ccc2c(c1)nc(C)n2CC)c1cc(F)ccc1O`?
HCV inh: inconclusive; VACV mCherry inh: 10µM; VACV Venus inh: inconclusive

What do the screens show for `Cn1c(=O)c2c(nc(CN3CCc4ccccc4C3)n2Cc2ccc(Cl)cc2)n(C)c1=O`?
HCV inh: inactive; VACV mCherry inh: inactive; VACV Venus inh: inactive

How did Cc1cc(C)c2c(NC(=O)CCl)nn(C)c2n1 do in these assays?
HCV inh: inconclusive; VACV mCherry inh: 4.5µM; VACV Venus inh: inconclusive
